“And” between values parts separate entries of the source, which are not always exact repeats. Equal entries are not always repeated. Unmarked numbers belong to inactive results. Results filed as inconclusive are left out. Entries that show only a call come without a potency. The source made the active and inactive calls. Calls follow the shape of the full dose curve.
Tests used:
[1] = target: Acetylcholinesterase (Homo sapiens) (UniProt P22303); test: Acetylcholinesterase (AChE) small molecule antagonists: colormetric cell-based qHTS assay (AID 1347395); also: nearly all actives have a fitted effect of over 30% in size
Chain of Acetylcholinesterase (Homo sapiens) (P22303 whole entry, looked up): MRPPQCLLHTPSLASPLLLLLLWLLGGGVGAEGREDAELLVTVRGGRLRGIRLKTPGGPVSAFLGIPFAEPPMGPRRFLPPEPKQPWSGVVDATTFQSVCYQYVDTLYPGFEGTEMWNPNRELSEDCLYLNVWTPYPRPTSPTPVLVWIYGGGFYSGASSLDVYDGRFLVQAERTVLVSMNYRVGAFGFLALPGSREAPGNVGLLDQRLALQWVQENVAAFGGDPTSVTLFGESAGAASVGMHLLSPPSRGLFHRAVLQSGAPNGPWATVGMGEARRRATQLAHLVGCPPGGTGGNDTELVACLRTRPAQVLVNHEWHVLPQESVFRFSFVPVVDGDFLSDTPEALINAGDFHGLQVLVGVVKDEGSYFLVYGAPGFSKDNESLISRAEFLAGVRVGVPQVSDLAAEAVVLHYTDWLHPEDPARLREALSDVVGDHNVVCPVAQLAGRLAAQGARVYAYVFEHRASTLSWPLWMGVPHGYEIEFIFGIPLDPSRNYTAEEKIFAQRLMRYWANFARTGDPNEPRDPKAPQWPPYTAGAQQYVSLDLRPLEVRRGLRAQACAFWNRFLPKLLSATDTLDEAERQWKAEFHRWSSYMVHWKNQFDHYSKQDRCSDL
Outline: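 Homogeneous whole-cell format. SH-SY5Y cells seeded overnight, dosed with compound (30 min, 37 C, 5% CO2), then given DTNB/acetylthiocholine cocktail for 90 min at 37 C; colorimetric signal.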

[2] = target: Acetylcholinesterase (Homo sapiens) (UniProt P22303); test: Acetylcholinesterase (AChE) small molecule antagonists: enzyme-based qHTS assay (AID 1347397); settings: Potency: AChE enzyme activity inhibition; outcome: AChE enzyme activity inhibition; also: nearly all actives have a fitted effect of over 55% in size
Outline: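 Recombinant human AChE, dispensed at 50 mU/mL, was preincubated with Tox21 10K compounds or DMSO vehicle for 30 min at room temperature. DTNB plus acetylthiocholine was then added, and thiocholine was measured colorimetrically after a further 10 min.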

[3] = target: Acetylcholinesterase (Homo sapiens) (UniProt P22303); test: Acetylcholinesterase (AChE) small molecule antagonists: fluorescence cell-based qHTS assay (AID 1347398); settings: Potency: AChE activity; outcome: AChE activity; also: nearly all actives have a fitted effect of over 50% in size
Outline: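 Human SH-SY5Y cells were plated overnight at 37 C, exposed to compound for 30 min at 37 C, 5% CO2, then given acetylthiocholine plus Thiolite Green for 40 min at room temperature; thiocholine fluorescence (Ex/Em 490/520 nm) reports endogenous AChE activity.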

[4] = target: Acetylcholinesterase (Homo sapiens) (UniProt P22303); test: Acetylcholinesterase (AChE) small molecule antagonists: enzyme-based qHTS assay with human liver microsomes (AID 1347399); settings: Potency: qHTS inhibition; outcome: qHTS inhibition; also: nearly all actives have a fitted effect of over 60% in size
Outline: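 Recombinant human AChE (50 mU/mL in the enzyme mix) and human liver microsomes (0.25 mg/mL final) were preincubated with compound and NADPH (0.25 mg/mL final) for 30 min at 37 C. Acetylthiocholine/DTNB was then added; thiocholine was read colorimetrically after 10 min at room temperature.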
Potency is read from the fitted curve at half-maximal effect.

Compound | Potency [1] | Potency [2] | Potency [3] | Potency [4] | activity, negative = inhibition [1] | activity change, negative = inhibition [2] | activity change, negative = inhibition [3] | activity change, negative = inhibition [4]
Oc1ccc2c(c1)OCO2 | inactive | inactive | inactive | inactive | – | – | – | –
O=C1c2ccccc2C(=O)c2cc(O)ccc21 | inactive | inactive | inactive | inactive | – | – | – | –
CCCCC1C(=O)N(c2ccccc2)N(c2ccccc2)C1=O | inactive | inactive | inactive | inactive | – | – | – | –
O=c1cc[nH]cc1 | inactive | inactive | inactive | inactive | – | – | – | –
CCN(O)CC | inactive | inactive | inactive | inactive | – | – | – | –
COC(=O)Nc1nc2ccc(S(=O)c3ccccc3)cc2[nH]1 (stereo not given) | inactive | inactive | inactive | inactive | – | – | – | –
N#Cc1cc(NC(=O)C(=O)O)c(Cl)c(NC(=O)C(=O)O)c1 | inactive | inactive | inactive | inactive | – | – | – | –
O=S1(=O)OC(c2ccc(O)cc2)(c2ccc(O)cc2)c2ccccc21 | inactive | inactive | inactive | inactive | – | – | – | –
NC(=O)N/N=C/c1ccc([N+](=O)[O-])o1 | inactive | inactive | inactive | inactive | – | – | – | –
O=C1CCCCC1 | inactive | inactive | inactive | inactive | – | – | – | –
CC(=O)N/N=C/c1ccc([N+](=O)[O-])o1 | inactive | inactive | inactive | inactive | – | – | – | –
FC(F)(F)C(F)(F)C(F)(F)C(F)(F)C(F)(F)C(F)(F)C(F)(F)C(F)(F)C(F)(F)C(F)(F)F | – | – | – | – | 0.771% [at 10.5 µM] | 1.63% [at 10.5 µM] | 1.44% [at 10.5 µM] | 1.12% [at 10.5 µM]
O=C(O)CCCCC1CCSS1 (stereo not given) | inactive | inactive | inactive | inactive | – | – | – | –
Cc1ccc(C#N)cc1 | inactive | inactive | inactive | inactive | – | – | – | –
CCCC[O][Al]([O]CCCC)[O]CCCC | inactive | inactive | inactive | inactive | – | – | – | –
CCNC(=O)/C=C/c1cccc(Br)c1 | inactive | inactive | inactive | inactive | – | – | – | –
CC1CCc2cc(F)cc3c(=O)c(C(=O)O)cn1c23 (stereo not given) | inactive | inactive | inactive | inactive | – | – | – | –
O=C(O)CN(CCCN(CC(=O)O)CC(=O)O)CC(=O)O | – | – | – | – | 0.786% [at 23.6 µM] | 4.89% [at 23.6 µM] | 3.08% [at 23.8 µM] | 1.21% [at 23.6 µM]
CC(C)S | inactive | inactive | inactive | inactive | – | – | – | –
O=C(Nc1cccc(C(F)(F)F)c1)c1cc(Br)cc(Br)c1O | inactive | inactive | inactive | inactive | – | – | – | –

Compound | Potency [1] | Potency [2] | Potency [3] | Potency [4] | activity, negative = inhibition [1] | activity change, negative = inhibition [2] | activity change, negative = inhibition [3] | activity change, negative = inhibition [4]
Cc1ncsc1CCO | inactive | inactive | inactive | inactive | – | – | – | –
CC(CO)(CO)C(=O)O | inactive | inactive | inactive | inactive | – | – | – | –
CCCc1c2oc(C(=O)O)cc(=O)c2cc2c(=O)cc(C(=O)O)n(CC)c12 | inactive | inactive | inactive | inactive | – | – | – | –
Nc1ccccc1Nc1ccccc1 | inactive | inactive | inactive | inactive | – | – | – | –
Cc1cc2nc3ccc(=[N+](C)C)cc-3sc2cc1N | 1.38 µM (active) | 4.9 µM (active) | 2.19 µM (active) | 24.5 µM (active) | – | – | – | –
OC1CCCCCCCCCCC1 | inactive | inactive | inactive | inactive | – | – | – | –
C=CCCCCCCCCC(=O)OCC | inactive | inactive | inactive | inactive | – | – | – | –
CCc1nccnc1CC | – | – | – | – | 2.95% [at 23.6 µM] | -0.515% [at 23.6 µM] | 3.3% [at 23.8 µM] | 0.443% [at 23.6 µM]
Cc1cc2c(C(C)C)c(O)c(O)c(C=O)c2c(O)c1-c1c(C)cc2c(C(C)C)c(O)c(O)c(C=O)c2c1O | inactive | inactive | inactive | inactive | – | – | – | –
CC(=O)OC(C)OC(=O)C(C)c1ccc(-c2ccccc2)c(F)c1 (stereo not given) | inactive | inactive | inactive | inactive | – | – | – | –
OCC(O)CN1CCN(c2ccccc2)CC1 (stereo not given) | inactive | inactive | inactive | inactive | – | – | – | –
CCCc1ccccc1O | inactive | inactive | inactive | inactive | – | – | – | –
CCCN(CCC)C(=O)SCC | inactive | inactive | inactive | inactive | – | – | – | –
NC(=O)C1(N2CCCCC2)CCN(CCCC(=O)c2ccc(F)cc2)CC1 | inactive | inactive | inactive | inactive | – | – | – | –
CC1CCC(CO)CC1 (stereo not given) | inactive | inactive | inactive | inactive | – | – | – | –
CNCCCC12CCC(c3ccccc31)c1ccccc12 | inactive | inactive | inactive | inactive | – | – | – | –
Cc1cc(C(=C2C=CC(=Nc3ccc(S(=O)(=O)O)cc3S(=O)(=O)O)C=C2)c2ccc(Nc3ccc(S(=O)(=O)O)cc3)cc2)ccc1N | inactive | inactive | inactive | inactive | – | – | – | –
NC(=O)c1nc(-c2cccc(-c3cc(F)ccc3OCC(F)(F)C(F)(F)F)c2)n[nH]1 | inactive | inactive | inactive | inactive | – | – | – | –
CCCCC1CCC(=O)O1 (stereo not given) | inactive | inactive | inactive | inactive | – | – | – | –
C#C[C@]1(O)CC[C@H]2[C@@H]3[C@H](C)CC4=C(CCC(=O)C4)[C@H]3CC[C@@]21C | inactive | inactive | inactive | inactive | – | – | – | –

Compound | Potency [1] | Potency [2] | Potency [3] | Potency [4] | activity, negative = inhibition [1] | activity change, negative = inhibition [2] | activity change, negative = inhibition [3] | activity change, negative = inhibition [4]
CCCN(CCC)S(=O)(=O)c1ccc(C(=O)O)cc1 | inactive | inactive | inactive | inactive | – | – | – | –
COc1ccc(COC(C)=O)cc1 | inactive | inactive | inactive | inactive | – | – | – | –
CCCCCCCCO | inactive | inactive | inactive | inactive | – | – | – | –
CCN=c1cc2oc3cc(NCC)c(C)cc3c(-c3ccccc3C(=O)OCC)c-2cc1C | 6.31 µM (active) and 8.94 µM (active) | 17.8 µM (active) | inactive | 79.4 µM (active) and 63.3 µM (active) | – | – | – | –
CCC(C)c1cc([N+](=O)[O-])cc([N+](=O)[O-])c1OC(=O)OC(C)C (stereo not given) | inactive | inactive | inactive | inactive | – | – | – | –
O=C(O)CN(CC(=O)O)CC(=O)O | inactive | inactive | inactive | inactive | – | – | – | –
OCC1(CO)COCOC1 | inactive | inactive | inactive | inactive | – | – | – | –
COc1ccc([C@@H]2Sc3ccccc3N(CCN(C)C)C(=O)[C@@H]2OC(C)=O)cc1 | inactive | inactive | inactive | inactive | – | – | – | –
CCOC(=O)C(O)c1ccccc1 (stereo not given) | inactive | inactive | inactive | inactive | – | – | – | –
CC(=O)SC[C@@H](C)C(=O)N1CCC[C@H]1C(=O)N[C@@H](Cc1ccccc1)C(=O)O | inactive | inactive | inactive | inactive | – | – | – | –
CCCCCCCCCCCCCCCCN | inactive | inactive | inactive | inactive | – | – | – | –
NCCCN1CCN(CCCN)CC1 | inactive | inactive | inactive | inactive | – | – | – | –
CN1CCC[C@H]1c1cccnc1 | inactive | inactive | inactive | inactive | – | – | – | –
O=C1C(c2[nH]c3ccc(S(=O)(=O)O)cc3c2O)=Nc2ccc(S(=O)(=O)O)cc21 | inactive | inactive | inactive | inactive | – | – | – | –
C=CN1CCCC1=O | inactive | inactive | inactive | inactive | – | – | – | –
CC(C)CCCCCOC(=O)CCS | inactive | inactive | inactive | inactive | – | – | – | –
CCCCCCOC(C)=O | inactive | inactive | inactive | inactive | – | – | – | –
O=C(O)C1CCC(C(=O)O)CC1 (stereo not given) | inactive | inactive | inactive | inactive | – | – | – | –
CC(=O)CC(C)(C)O | inactive | inactive | inactive | inactive | – | – | – | –
CCCCCCCCCCC1CO1 (stereo not given) | inactive | inactive | inactive | inactive | – | – | – | –

From PubChem BioAssay (Tox21)
